# Source: PubChem BioAssay
# “And” between values parts separate entries of the source, which are not always exact repeats. Equal entries are not always repeated. The source made the active and inactive calls. Unless noted, how the calls were made is not given here.
# What was measured:
# [1] = resazurin metabolic signal in HepG2 cells – cell-based, resazurin fluorescence, 24 h, PK04 Diversity Set, profiling panel (AID 1172); settings: HepG2 viability, higher = more signal
# [2] = budding yeast growth changes without added modifier – OD600, strain BY4716, 24 h, basal condition, primary screen (AID 1173); settings: S. cerevisiae BY4716 growth, OD600, 24 h; higher = more signal, called active from +8 up or from −8 down
# [3] = viability profiling in MM1S myeloma cells – cell-based, resazurin fluorescence, basal, 24 h, PK04 Diversity Set, profiling panel (AID 1174); settings: higher = more signal, called active from +8 up or from −8 down;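 further: MM1S multiple myeloma cell line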
# [4] = target: Dihydroorotate dehydrogenase (quinone), mitochondrial (Plasmodium falciparum (isolate 3D7)) (UniProt Q08210); test: inhibition of P. falciparum DHODH – biochemical, C-terminal His tag, absorbance 600 nm, primary screen (AID 1175); settings: PfDHODH enzyme, DCIP absorbance 600 nm; higher = more signal, called active from +8 up or from −8 down;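 further: recombinant parasite enzyme with a five histidine tag at its C terminus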
# Dihydroorotate dehydrogenase (quinone), mitochondrial (Plasmodium falciparum (isolate 3D7)), sequence (Q08210 whole entry, looked up): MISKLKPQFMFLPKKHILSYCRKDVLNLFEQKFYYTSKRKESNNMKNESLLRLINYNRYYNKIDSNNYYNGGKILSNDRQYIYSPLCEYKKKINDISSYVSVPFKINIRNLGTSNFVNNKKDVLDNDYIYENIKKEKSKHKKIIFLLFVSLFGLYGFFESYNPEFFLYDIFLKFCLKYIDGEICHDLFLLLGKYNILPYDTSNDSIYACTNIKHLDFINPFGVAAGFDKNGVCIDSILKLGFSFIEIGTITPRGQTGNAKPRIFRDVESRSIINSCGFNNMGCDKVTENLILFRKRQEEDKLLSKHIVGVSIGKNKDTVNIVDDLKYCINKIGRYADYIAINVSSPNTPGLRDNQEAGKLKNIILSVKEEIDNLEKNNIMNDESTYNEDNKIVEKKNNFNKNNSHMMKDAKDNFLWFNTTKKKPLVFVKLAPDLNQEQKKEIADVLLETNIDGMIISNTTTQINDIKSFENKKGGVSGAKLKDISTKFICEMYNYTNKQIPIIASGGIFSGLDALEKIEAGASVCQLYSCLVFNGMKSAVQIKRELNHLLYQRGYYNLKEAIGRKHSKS
# [5] = inhibition of PAO1 biofilm formation – strain PAO1, LB-PBS medium, absorbance 600 nm, primary screen (AID 1176); settings: P. aeruginosa PAO1 growth/biofilm, A600, 12 h; higher = more signal
# [6] = growth modulation of vineyard yeast isolate – strain RM11-1a, OD600, basal, 24 h, primary screen (AID 1177);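 further: cultures grown under basal conditions with no added stressor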; settings: S. cerevisiae RM11-1a growth, OD600, 24 h; higher = more signal, called active from +8 up or from −8 down
# [7] = growth of efflux-deficient E. coli DRC39 – strain DRC39, OD650, 24 h, E. coli filamentation inducers, primary screen (AID 1178);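 further: growth measured as culture turbidity by optical density at 650 nm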; settings: E. coli DRC39 acrAB, higher = more signal, called active from +8 up or from −8 down
# [8] = growth of efflux-deficient E. coli DRC39 – strain DRC39, OD650, 48 h, E. coli filamentation inducers, primary screen (AID 1179);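 further: screen aims at cell division blockers that make cells filament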; settings: E. coli DRC39 delta-acrAB growth, higher = more signal, called active from +8 up or from −8 down
# [9] = viability profiling in RPMI8226 myeloma cells – cell-based, resazurin fluorescence, basal, 24 h, PK04 Diversity Set, profiling panel (AID 1180); settings: higher = more signal;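 further: RPMI8826 multiple myeloma cell line at 5000 cells per well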
# [10] = target: E3 ubiquitin-protein ligase XIAP (Homo sapiens) (UniProt P98170); test: small molecules binding XIAP protein – biophysical, small-molecule microarray, fluorescence 635 nm, primary screen (AID 1181); settings: higher = more signal;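 further: score merges 667 nm emission and signal to noise over triplicate slides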
# E3 ubiquitin-protein ligase XIAP (Homo sapiens), sequence (P98170 whole entry, looked up, the tested form may be a part): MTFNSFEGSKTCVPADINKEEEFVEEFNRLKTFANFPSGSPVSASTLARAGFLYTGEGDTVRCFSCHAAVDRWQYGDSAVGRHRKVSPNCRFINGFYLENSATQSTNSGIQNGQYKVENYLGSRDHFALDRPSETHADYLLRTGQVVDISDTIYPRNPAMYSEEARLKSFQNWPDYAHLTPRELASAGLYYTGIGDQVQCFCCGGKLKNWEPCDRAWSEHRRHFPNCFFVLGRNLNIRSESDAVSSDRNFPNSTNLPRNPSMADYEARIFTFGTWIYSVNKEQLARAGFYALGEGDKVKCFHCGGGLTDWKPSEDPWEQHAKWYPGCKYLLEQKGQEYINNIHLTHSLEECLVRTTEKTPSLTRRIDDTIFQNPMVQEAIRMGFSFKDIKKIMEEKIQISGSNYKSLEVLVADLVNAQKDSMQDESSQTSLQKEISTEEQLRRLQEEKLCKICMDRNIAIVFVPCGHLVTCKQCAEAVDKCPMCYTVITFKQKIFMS
# [11] = tested on: XIP peptide (Xip251-270) binding; test: XIP fragment 251-270 binding compounds – biochemical, small-molecule microarray, fluorescence 635/667 nm, 0.1 µg/mL protein, primary screen (AID 1182); settings: fluorescent protein binding, 635 nm, higher = more signal, called active from +8 up or from −8 down
# XIP peptide (Xip251-270) = test: compounds binding XIP fragment 251-270 – biochemical, small-molecule microarray, fluorescence 635/667 nm, 0.5 µg/mL protein, primary screen (AID 1183); settings: fluorescence 635 nm, higher = more signal
# [12] = blood-stage malaria parasite viability loss – strain 3D7, DAPI fluorescence, 100 nL, primary screen (AID 1184);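 further: parasites grown inside human red blood cells in medium with human serum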; settings: P. falciparum 3D7 growth, 3 d, higher = more signal
# [13] = target: Homeobox protein Hox-A13 (Mus musculus) (UniProt Q62424); test: disruptors of Hoxa13 oligonucleotide interaction – biochemical, fluorescence polarization, labeled oligonucleotide, primary screen (AID 1185); settings: Hoxa13:DNA binding, 15 min, higher = more signal, called active from +8 up or from −8 down
# Homeobox protein Hox-A13 (Mus musculus), sequence (Q62424 whole entry, looked up): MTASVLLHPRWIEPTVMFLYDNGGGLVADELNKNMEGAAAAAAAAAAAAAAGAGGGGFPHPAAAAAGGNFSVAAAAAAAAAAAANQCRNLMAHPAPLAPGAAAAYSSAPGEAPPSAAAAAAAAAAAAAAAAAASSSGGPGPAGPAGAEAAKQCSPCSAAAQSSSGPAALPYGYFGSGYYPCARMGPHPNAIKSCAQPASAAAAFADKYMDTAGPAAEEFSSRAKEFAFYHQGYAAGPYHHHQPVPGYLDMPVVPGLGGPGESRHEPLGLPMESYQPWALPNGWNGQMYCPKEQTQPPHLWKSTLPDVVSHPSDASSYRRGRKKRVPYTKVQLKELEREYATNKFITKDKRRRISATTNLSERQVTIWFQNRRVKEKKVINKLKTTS
# [14] = blockers of DNA damage checkpoint Chk1 activation – imaging, HeLa, hydroxyurea, phospho-Chk1 antibody, percent positive cells, primary screen (AID 1186); settings: hydroxyurea-induced phospho-Chk1 immunofluorescence imaging, higher = more signal
# [15] = blockers of DNA damage checkpoint Chk1 activation – imaging, HeLa, hydroxyurea, phospho-Chk1 nuclear intensity, primary screen (AID 1187); settings: hydroxyurea-induced phospho-Chk1 immunofluorescence imaging, higher = more signal
SMILES,z-score [1],z-score [2],z-score [3],composite z-score [4],z-score [5],z-score [6],z-score [7],z-score [8],z-score [9],composite z-score [10],composite z-score [11],composite z-score (XIP peptide (Xip251-270)),z-score [12],z-score [13],z-score [14],z-score [15]
CCOC(=O)c1ccc(NC(=O)O[C@H]2[C@H](OC(=O)Nc3ccccc3)[C@@H](OC(=O)Nc3ccccc3)[C@@H](OC)O[C@@H]2CO)cc1,-1.97 and -1.75,2.09 (inactive) and 0.61 (inactive),-2.14 (inactive) and -3.07 (inactive),0.146 (inactive) and 0.755 (inactive),1.94 (inactive) and 1.5 (inactive),2.51 (inactive) and 2.87 (inactive),0.028 (inactive) and 0.188 (inactive),-0.343 (inactive) and -0.714 (inactive),-1.82 and -1.87,0.39 and -0.146,1.73 (inactive) and 0.466 (inactive),0.928 and 0.91,-1.89 and -2.47,-3.34 (inactive) and -4.61 (inactive),0.416 (inactive) and -0.71 (inactive),0.161 (inactive) and -0.827 (inactive)
C=C[C@H](OC)[C@@H](O)c1ccc(O)c(F)c1,-0.463 and 0.413,-2.28 (inactive) and -3.3 (inactive),-0.74 (inactive) and 0.169 (inactive),-0.697 (inactive) and -0.991 (inactive),0.614 (inactive) and 0.45 (inactive),-0.684 (inactive) and -0.0772 (inactive),0.136 (inactive) and 1.2 (inactive),0.0056 (inactive) and 1 (inactive),-0.792 and 0.496,-0.283 and -0.107,0.406 (inactive) and -0.397 (inactive),0.563 and 0.0248,1.66 and 0.778,0.0518 (inactive) and 0.0165 (inactive),-0.0834 (inactive) and -0.834 (inactive),-0.132 (inactive) and -0.265 (inactive)
C=CCN(CCCC)C(=O)C(c1cccs1)N(C(=O)/C=C\C(=O)O)c1ccc(CCO)cc1 (stereo not given),-0.289 and -0.837,-0.561 (inactive) and -0.0853 (inactive),-0.508 (inactive) and -2.49 (inactive),-0.133 (inactive) and 0.117 (inactive),-0.208 (inactive) and -0.469 (inactive),0.24 (inactive) and 0.473 (inactive),0.596 (inactive) and 0.709 (inactive),0.597 (inactive) and 0.915 (inactive),-0.213 and -0.931,-0.102 and 0.0641,1.82 (inactive) and -0.761 (inactive),-0.319 and -1.84,0.28 and 0.445,-1.28 (inactive) and -0.734 (inactive),0.655 (inactive) and -0.177 (inactive),1.04 (inactive) and 0.345 (inactive)
C=C[C@@H](OC)[C@H](O)c1ccc(OCCO)cc1,0.242 and 0.884,-5.46 (inactive) and -6.32 (inactive),-0.154 (inactive) and 0.883 (inactive),0.358 (inactive) and -0.456 (inactive),0.519 (inactive) and 1.64 (inactive),0.526 (inactive) and -2.73 (inactive),0.0235 (inactive) and 1.08 (inactive),0.121 (inactive) and 1.48 (inactive),-0.121 and 1.36,-0.19 and -0.102,0.602 (inactive) and -0.746 (inactive),0.524 and 0.496,-0.748 and 0.0067,-0.717 (inactive) and -0.113 (inactive),-0.949 (inactive) and -0.429 (inactive),0.0246 (inactive) and 0.283 (inactive)
C=CCN(C(=O)C(c1cccs1)N(C(=O)/C=C\C(=O)O)C(C)(C)CO)c1ccc(OC)cc1 (stereo not given),0.916 and 0.892,-2.66 (inactive) and -1.93 (inactive),1.41 (inactive) and 0.788 (inactive),-1.46 (inactive) and -1.61 (inactive),0.659 (inactive),-4.37 (inactive) and -2.5 (inactive),1.81 (inactive) and 1.92 (inactive),2.23 (inactive) and 2.15 (inactive),0.402 and 0.207,-0.102 and 0.214,-0.114 (inactive) and 0.302 (inactive),-1.17 and -0.372,-0.89 and 0.294,-0.168 (inactive) and -2.07 (inactive),-0.951 (inactive) and -0.63 (inactive),-1.17 (inactive) and -0.0664 (inactive)
